Experimental data from PubChem BioAssay AID1159580 (chemical genetic matrix, 2015).
Hit rate of the full screen: of about 5,500 compounds, about 2,000 (36%) were called active. Another 18% or so got no clear call; they are omitted. No stated cut-off is given here; in the data, active means normalized growth mostly below about 0.91 (no sharp cut-off); inconclusive means no clear call, values can overlap the other calls; inactive means mostly above about 0.92. The list shows a part of the results.

Assay: chemical genetic growth profiling, strain panel (AID 1159580);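 further: tested at 20 µM; growth read once vehicle control cultures reached saturation at 30 °C; 1 = growth at the plate median or of vehicle wells; lower values mean less growth of the strain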
Details: growth OD

Measured: normalized growth

Cn1c([N+](=O)[O-])cnc1COC(N)=O
inactive: S. cerevisiae deletion strains, locus YJR075W, strain HOC1, hits give low values 1.02 | S. cerevisiae deletion strains, locus YKL009W, strain mrt4, hits give low values 1.01 | S. cerevisiae deletion strains, locus YKL068W, hits give low values 0.991 | S. cerevisiae deletion strains, locus YKL085W, strain MDH1 (second series), hits give low values 0.994 | S. cerevisiae deletion strains, locus YKL085W, strain MDH1, hits give low values 0.994 | S. cerevisiae deletion strains, locus YKL160W, strain elf1, hits give low values 1.02 | S. cerevisiae deletion strains, locus YKL190W, strain CNB1, hits give low values 1 | S. cerevisiae deletion strains, locus YKR001C, strain vps1, hits give low values 0.976 | S. cerevisiae deletion strains, locus YKR026C, strain gcn3, hits give low values 0.998 | S. cerevisiae deletion strains, locus YKR091W, strain srl3, hits give low values 0.998 | S. cerevisiae deletion strains, locus YLL001W, strain dnm1, hits give low values 1.03 | S. cerevisiae deletion strains, locus YLL026W, hits give low values 1 | S. cerevisiae deletion strains, locus YLL041C, strain sdh2, hits give low values 0.993 | S. cerevisiae deletion strains, locus YLR027C, strain aat2, hits give low values 1.01 | S. cerevisiae deletion strains, locus YLR039C, strain RIC1, hits give low values 1.02 | S. cerevisiae deletion strains, locus YLR058C, strain SHM2, hits give low values 1.01 | S. cerevisiae deletion strains, locus YLR102C, strain apc9, hits give low values 0.986 | S. cerevisiae deletion strains, locus YLR113W, strain HOG1, hits give low values 1.03 | S. cerevisiae deletion strains, locus YLR221C, strain rsa3, hits give low values 0.978 | S. cerevisiae deletion strains, locus YLR258W, strain gsy2, hits give low values 1.02 | S. cerevisiae deletion strains, locus YLR262C, strain YPT6 (second series), hits give low values 1 | S. cerevisiae deletion strains, locus YLR262C, strain YPT6, hits give low values 1.05 | S. cerevisiae deletion strains, locus YLR268W, strain sec22, hits give low values 0.991 | S. cerevisiae deletion strains, locus YLR320W, strain mms22, hits give low values 0.983 | S. cerevisiae deletion strains, locus YLR330W, strain CHS5, hits give low values 1.01 | S. cerevisiae deletion strains, locus YLR342W, strain FKS1 (second series), hits give low values 0.982 | S. cerevisiae deletion strains, locus YLR342W, strain FKS1, hits give low values 0.998 | S. cerevisiae deletion strains, locus YLR357W, strain rsc2, hits give low values 0.989 | S. cerevisiae deletion strains, locus YLR370C, strain arc18, hits give low values 1.02 | S. cerevisiae deletion strains, locus YLR371W, strain rom2, hits give low values 0.988 | S. cerevisiae deletion strains, locus YLR384C, strain iki3, hits give low values 1 | S. cerevisiae deletion strains, locus YLR418C, strain cdc73, hits give low values 0.962 | S. cerevisiae deletion strains, locus YML016C, strain PPZ1, hits give low values 1 | S. cerevisiae deletion strains, locus YML032C, strain rad52, hits give low values 0.984 | S. cerevisiae deletion strains, locus YML120C, strain ndi1, hits give low values 0.999 | S. cerevisiae deletion strains, locus YML124C, strain tub3, hits give low values 0.99 | S. cerevisiae deletion strains, locus YMR058W, strain fet3, hits give low values 1.01 | S. cerevisiae deletion strains, locus YMR078C, strain ctf18, hits give low values 0.983 | S. cerevisiae deletion strains, locus YMR125W, strain sto1, hits give low values 0.991 | S. cerevisiae deletion strains, locus YMR129W, hits give low values 1.01 | S. cerevisiae deletion strains, locus YMR205C, strain PFK2, hits give low values 0.982 | S. cerevisiae deletion strains, locus YMR223W, strain ubp8, hits give low values 0.994 | S. cerevisiae deletion strains, locus YMR231W, strain pep5, hits give low values 1.01 | S. cerevisiae deletion strains, locus YMR263W, strain SAP30, hits give low values 1.01 | S. cerevisiae deletion strains, locus YMR307W, strain GAS1, hits give low values 0.981 | S. cerevisiae deletion strains, locus YNL067W, strain RPL9B, hits give low values 1.01 | S. cerevisiae deletion strains, locus YNL071W, strain lat1, hits give low values 1 | S. cerevisiae deletion strains, locus YNL153C, strain GIM3, hits give low values 1.01 | S. cerevisiae deletion strains, locus YNL183C, strain NPR1, hits give low values 0.957 | S. cerevisiae deletion strains, locus YNL209W, strain ssb2, hits give low values 1.01 | S. cerevisiae deletion strains, locus YNL233W, strain BNI4, hits give low values 1.01 | S. cerevisiae deletion strains, locus YNL248C, strain rpa49, hits give low values 0.995 | S. cerevisiae deletion strains, locus YNL250W, strain rad50, hits give low values 0.986 | S. cerevisiae deletion strains, locus YNL271C, strain bni1, hits give low values 0.978 | S. cerevisiae deletion strains, locus YNL298W, strain CLA4, hits give low values 0.988 | S. cerevisiae deletion strains, locus YNL307C, strain MCK1, hits give low values 0.984 | S. cerevisiae deletion strains, locus YNL322C, strain KRE1 (second series), hits give low values 1.02 | S. cerevisiae deletion strains, locus YNR049C, strain mso1, hits give low values 1.01 | S. cerevisiae deletion strains, locus YNR052C, strain pop2, hits give low values 0.989 | S. cerevisiae deletion strains, locus YOL006C, strain TOP1, hits give low values 1.05 | S. cerevisiae deletion strains, locus YOL012C, strain htz1 0.743 | S. cerevisiae deletion strains, locus YOL147C, strain pex11, hits give low values 0.981 | S. cerevisiae deletion strains, locus YOR001W, strain rrp6, hits give low values 0.963 | S. cerevisiae deletion strains, locus YOR061W, strain CKA2, hits give low values 1.01 | S. cerevisiae deletion strains, locus YOR069W, strain VPS5, hits give low values 1 | S. cerevisiae deletion strains, locus YOR070C, strain gyp1, hits give low values 0.996 | S. cerevisiae deletion strains, locus YOR080W, strain dia2, hits give low values 1.01 | S. cerevisiae deletion strains, locus YOR083W, strain WHI5, hits give low values 1.03 | S. cerevisiae deletion strains, locus YOR106W, strain vam3, hits give low values 1.03 | S. cerevisiae deletion strains, locus YOR136W, strain idh2, hits give low values 0.978 | S. cerevisiae deletion strains, locus YOR144C, strain elg1, hits give low values 0.972 | S. cerevisiae deletion strains, locus YOR184W, strain ser1, hits give low values 1.01 | S. cerevisiae deletion strains, locus YOR231W, strain MKK1, hits give low values 0.997 | S. cerevisiae deletion strains, locus YOR265W, strain rbl2, hits give low values 1 | S. cerevisiae deletion strains, locus YOR270C, strain vph1, hits give low values 1 | S. cerevisiae deletion strains, locus YOR290C, strain snf2, hits give low values 1.03 | S. cerevisiae deletion strains, locus YOR316C, strain cot1, hits give low values 0.993 | S. cerevisiae deletion strains, locus YPL051W, strain arl3, hits give low values 1.03 | S. cerevisiae deletion strains, locus YPL078C, strain atp4, hits give low values 1.03 | S. cerevisiae deletion strains, locus YPL106C, strain sse1, hits give low values 1.02 | S. cerevisiae deletion strains, locus YPL240C, strain hsp82, hits give low values 1.01 | S. cerevisiae deletion strains, locus YPL241C, strain CIN2, hits give low values 1.01 | S. cerevisiae deletion strains, locus YPL256C, strain CLN2, hits give low values 0.999 | S. cerevisiae deletion strains, locus YPR119W, strain clb2, hits give low values 0.981 | S. cerevisiae deletion strains, locus YPR141C, strain kar3, hits give low values 0.983 | S. cerevisiae deletion strains, locus YPR163C, strain tif3, hits give low values 0.99 | S. cerevisiae deletion strains, locus YPR167C, strain met16, hits give low values 0.992 | S. cerevisiae deletion strains, strain wtn01, hits give low values 0.984 | S. cerevisiae strains, strain wild type, hits give low values 1.01
